Test results as given in PubChem BioAssay (NCI).
The panel holds about 79,000 compounds, 15% with a hit somewhere; the sample as a whole holds those more often. Active and inactive are the calls of the source. No stated cut-off is given here; in the data, active means growth inhibition above about 70%; inactive means the rest.

Tests used:
[1] = NCI Yeast Anticancer Drug Screen. Data for the wt1 strain (AID 149);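 further: 0% = growth of vehicle-treated wt1 cultures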; conditions: S. cerevisiae wt1 strain (SPY 50644) growth inhibition, stronger effect = higher value
How it was run: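 Using yeast strain wt1, compound-induced growth inhibition was determined against vehicle-treated cultures.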

[2] = NCI Yeast Anticancer Drug Screen. Data for the rad50EPP+ strain (AID 151);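 further: 0% = growth of vehicle-treated control cultures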; conditions: S. cerevisiae rad50 mutant strain, stronger effect = higher value
How it was run: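 rad50EPP+ yeast treated with test compounds. Readout: growth vs vehicle control.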

[3] = NCI Yeast Anticancer Drug Screen. Data for the mgt1 strain (AID 153); conditions: S. cerevisiae mgt1 mutant growth inhibition, stronger effect = higher value
How it was run: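 Growth inhibition relative to vehicle controls was scored for the mgt1 yeast strain after compound exposure.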

[4] = NCI Yeast Anticancer Drug Screen. Data for the rad50 strain (AID 155);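 further: 0% = growth of vehicle-only cultures of the same strain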; conditions: S. cerevisiae rad50 strain growth inhibition, stronger effect = higher value
How it was run: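 Relative growth inhibition (compound vs vehicle) was measured in yeast with a defined repair-gene alteration.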

[5] = NCI Yeast Anticancer Drug Screen. Data for the mec2-1 strain (AID 157); conditions: S. cerevisiae mec2-1 strain, stronger effect = higher value
How it was run: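 Growth inhibition is read against vehicle-treated controls after compound exposure of the mec2-1 yeast strain, which is defective in DNA damage repair or cell cycle control.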

[6] = NCI Yeast Anticancer Drug Screen. Data for the rad14 strain (AID 159);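 further: 0% = growth of vehicle-treated control cultures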; conditions: S. cerevisiae rad14 strain growth inhibition, stronger effect = higher value
How it was run: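 Screen for anticancer potential: a yeast strain altered in DNA damage repair is grown with compound, and reduced growth is quantified against vehicle controls.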

[7] = NCI Yeast Anticancer Drug Screen. Data for the sgs1 mgt1 strain (AID 161);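 further: 0% = growth of cultures given vehicle only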; conditions: S. cerevisiae sgs1 mgt1 strain, stronger effect = higher value
How it was run: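 Percent growth inhibition was derived by comparing compound-exposed mutant yeast with vehicle-exposed cultures. The strain carries alterations in DNA damage repair.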

[8] = NCI Yeast Anticancer Drug Screen. Data for the CLN2oe strain (AID 163);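 further: 0% = growth of vehicle-only control cultures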; conditions: S. cerevisiae CLN2oe strain, stronger effect = higher value
How it was run: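 Compound-treated yeast; growth vs vehicle ctrl = % inhibition. Genetically altered strain (cell-cycle control).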

[9] = NCI Yeast Anticancer Drug Screen. Data for the cln2 rad14 strain (AID 165);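 further: 0% = growth equal to vehicle treated cultures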; conditions: S. cerevisiae cln2 rad14 strain, stronger effect = higher value
How it was run: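 Growth inhibition, relative to vehicle-treated controls, is the read-out. The test organism is a yeast strain with defined genetic alterations, cln2 rad14.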

[10] = NCI Yeast Anticancer Drug Screen. Data for the bub3 strain (AID 167); conditions: S. cerevisiae bub3 mutant strain, stronger effect = higher value
How it was run: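 Screening used yeast with an engineered genetic alteration affecting cell cycle control. Compound-exposed cultures were compared with vehicle cultures, and reduced growth was taken as inhibition.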

[11] = NCI Yeast Anticancer Drug Screen. Data for the wt2 strain (AID 169);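 further: 0% = growth of vehicle-treated yeast cultures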; conditions: S. cerevisiae wt2 strain growth inhibition, stronger effect = higher value
How it was run: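 Compound exposure of yeast; growth compared with vehicle controls; inhibition reported.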

[12] = NCI Yeast Anticancer Drug Screen. Data for the sgs1 strain (AID 173);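 further: 0% = growth of vehicle-only control cultures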; conditions: S. cerevisiae sgs1 mutant, stronger effect = higher value
How it was run: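 Compounds applied to genetically altered yeast; growth compared with vehicle-treated cultures to give % inhibition.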

[13] = NCI Yeast Anticancer Drug Screen. Data for the mlh1 rad18 strain (AID 175); conditions: S. cerevisiae mlh1 rad18 strain growth inhibition, stronger effect = higher value
How it was run: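 Cells of a genetically altered yeast strain, deficient in DNA damage repair, were treated with compound. Their growth was then compared with that of vehicle-treated cultures to give inhibition.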

[14] = at 5.0 µM (retest, dose inferred, filed as 0.5)
[15] = at 50.0 µM (retest, dose inferred, filed as 5.0)

Measured: growth inhibition

OC(CC(O)(C(F)(F)F)C(F)(F)F)c1ccc(C(O)CC(O)(C(F)(F)F)C(F)(F)F)cc1 (stereo not drawn)
inactive: [1]; at 1.2 µM 23% | [1]; at 3.7 µM 32% | [2]; at 1.2 µM -2% | [2]; at 3.7 µM 0% | [2]; at 11.0 µM 9% | [2]; at 33.0 µM 25% | [2]; at 100.0 µM 60% | [3]; at 1.2 µM 22% | [3]; at 3.7 µM 22% | [4]; at 1.2 µM 35% | [4]; at 3.7 µM 50% | [4]; [14] 36% | [5]; at 1.2 µM 18% | [5]; at 3.7 µM 38% | [5]; [14] 42% | [6]; at 1.2 µM 26% | [6]; at 3.7 µM 19% | [7]; [14] 26% | [8]; at 1.2 µM 3% | [8]; at 3.7 µM 68% | [9]; [14] 68% | [10]; at 1.2 µM -2% | [10]; at 3.7 µM 37% | [10]; [14] 15% | [11]; at 1.2 µM -1% | [11]; at 3.7 µM 17% | [12]; at 1.2 µM 26% | [12]; at 3.7 µM 26% | [13]; [14] 47%
active: [1]; at 11.0 µM 94% | [1]; at 33.0 µM 99% | [1]; at 100.0 µM 100% | [3]; at 11.0 µM 91% | [3]; at 33.0 µM 99% | [3]; at 100.0 µM 99% | [4]; at 11.0 µM 92% | [4]; at 33.0 µM 98% | [4]; [15] 100% | [4]; at 50.0 µM 99% | [4]; at 100.0 µM 92% | [5]; at 11.0 µM 94% | [5]; at 33.0 µM 99% | [5]; [15] 100% | [5]; at 50.0 µM 99.5% | [5]; at 100.0 µM 99% | [6]; at 11.0 µM 95% | [6]; at 33.0 µM 99% | [6]; at 100.0 µM 99% | [7]; [15] 100% | [7]; at 50.0 µM 99.5% | [8]; at 11.0 µM 99% | [8]; at 33.0 µM 99% | [8]; at 100.0 µM 100% | [9]; [15] 100% | [9]; at 50.0 µM 99.2% | [10]; at 11.0 µM 95% | [10]; at 33.0 µM 99% | [10]; [15] 100% | [10]; at 50.0 µM 99.5% | [10]; at 100.0 µM 99% | [11]; at 11.0 µM 98% | [11]; at 33.0 µM 99% | [11]; at 100.0 µM 100% | [12]; at 11.0 µM 87% | [12]; at 33.0 µM 99% | [12]; at 100.0 µM 99% | [13]; [15] 99% | [13]; at 50.0 µM 99.3%
